We go through 39 compounds from PubChem BioAssay (NCI).

SMILES strings stand for the structures. Compounds without any hit were thinned out: in the full panel of roughly 83,000, 20% have a hit.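 Testing used 96-well plates and a 48-hour single-concentration exposure. Example: -40 means 40% of the starting cells died.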 Unmarked numbers belong to inactive results. Activity calls are given as the source filed them. Rule for the calls: active = growth percent below 10; inactive = the rest.

The test system of the assay is HL-60(TB) leukemia. As to the kind of experiment: NCI-60 one-dose screen, 48 h (100 = growth as untreated, 0 = no growth, -100 = all killed). The following applies: 10 µM unless noted.
For `O=C(c1ccc(O)cc1)c1ccc(O)cc1`, the growth is 117%.

For `O=C(COc1cccc(/C=C2\CSc3ccccc3C2=O)c1)c1ccc(Cl)cc1`, the growth was -48% (active).

On to `C=CCn1c(=O)c2cnc(Nc3ccc(N4CCN(C)CC4)cc3)nc2n1-c1cccc(C(C)(C)O)n1`, for which the growth is -22.4% (active).

In the case of `COc1cccc(-c2nc3sccn3c2-c2ccnc(NCCCNS(=O)(=O)c3ccc(Cl)cc3)c2)c1`, the growth is 27.4%. Next, `CCCCOc1ccc(/C=C2/SC(N3CCCC3)=NC2=O)cc1`: 98%; `CCN1C(=O)N(CC)C2C1NC(=S)N2/N=C/c1ccc(OC)cc1` (centres undefined): -12.1% (active); `CC(C)(C)n1cc(-c2ccnc(NCCCNS(=O)(=O)c3ccc(C(F)(F)F)cc3)c2)c(-c2cccc(O)c2)n1`: -24.5% (active). Next, `CCN(CC)CCCC(C)NCc1ccccc1` (centres undefined): 105%.

As to `CC(Cc1nnc(SCC(=O)Nc2ccc(I)cc2)n1N)c1ccccc1` (centres undefined), the growth is 158%. Regarding `O=C(Nc1ncccc1OCc1ccccc1)NC1CCCCCC1`, the growth is 57.7%. Consider `COC(=O)Cc1nc(C#N)c(N(C)C)o1`, for which the growth is 99.5%. For `Cn1c(C(N)=O)cc2c1-c1nc(Nc3ccccc3)ncc1CCC2`, the growth is 40.6%.

With `CC/C(=C(/c1ccc(Cl)cc1)c1ccc(OCCN2CCCCC2)cc1)c1ccc(OC)cc1`, the growth is 24%.

For `CCOC(=O)c1c(C)c(C(=O)OCC)n(C)c1C`, the growth was 85.9%. For `CCOC(=O)c1c(C)nc2c(c1N)/C(=C/c1cc(OC)c(OC)c(OC)c1)C(=O)N2c1ccc(OC)cc1` the value was 28.2%; for `CN(C)C/C=C/C(=O)Nc1cc2c(Nc3ccc(F)c(Cl)c3F)ncnc2cc1OCCOC(F)F`, 13.2%. With `CC(=O)c1cccs1`, the growth is 130%. Turning to `O=C(c1ccccc1)N(C(=O)c1ccccc1)N1CCCC1`, the growth was 120%. For `Cc1cccc(-n2c(C)nc3ccc(NC(=O)NCCCl)cc3c2=O)c1` the value was 113%; for `CCCCCn1sc(=O)n(Cc2ccc(CNC(=O)OCc3ccc4c(Cl)cc(Cl)c(O)c4n3)cc2)c1=O`, 63.5%. For `Cc1cccc(NC(=O)c2sc3nc4c(cc3c2N)C(=O)CCC4)c1` the value was 6.14% (active); for `Nc1nc(-c2cc3c(cc2Cl)NC(=O)/C3=C/c2ccccc2)cs1`, 47%.

With `O=S(=O)(NCCNc1cc(-c2c(-c3cccc(O)c3)nc3sccn23)ccn1)c1ccc(Br)cc1`, the growth was 77.6%. Regarding `O=C(CN1N=C(c2ccc(F)cc2)CCC1=O)Nc1nccs1`, the growth was 95.3%. Take `Clc1nccc2c(-c3csc(-c4c[nH]c5ccccc45)n3)c[nH]c12`: the growth was 29.4%. Next, `Cc1ccc2c(-n3nc(C#N)c(C#N)c3N)cc(=O)[nH]c2c1`: 109%. Consider `Cc1ccc2c(c1)C(C)Cc1c(N(C)C)ncnc1N2C` (centres undefined), for which the growth was -5.91% (active). On to `N#Cc1ccc(NC(=O)c2sc3nc4c(cc3c2N)C(=O)CCC4)cc1`, for which the growth is 81%. Next, `Clc1nc2ccc(Br)cc2cc1-c1nc2ccccc2[nH]1`: 87.6%; `CCCCN(C)N=Nc1ccc(C(N)=O)cc1`: 73.5%; `CC(=O)/C=C/c1cc2cc(Cl)ccc2[nH]c1=O`: 54.5%. With `O=C(N/N=C/c1ccc2c(c1)OCO2)c1cnn2c1NC(c1ccccc1)C2` (centres undefined), the growth was 56.3%.

In the case of `Cc1c(O)cc(-c2cnc(N/N=C\c3ccc(Cl)cc3)s2)c(O)c1C`, the growth was -3.05% (active). As to `Cc1cccc(-c2nc(C(C)C)sc2-c2ccnc(NCCCNS(=O)(=O)c3ccc(Cl)cc3)c2)c1`, the growth was 80.1%. Regarding `C=CC(=O)N[C@H](/C=C/C(=O)OCC)Cc1ccc(-c2cc(Cl)cc(Cl)c2)cc1`, the growth was 76.5%. For the compound `Nc1nnc(-c2ccc3ccccc3c2O)o1`, the growth was 102%. For `Cc1ccccc1-n1nnc(C(=O)Nc2nc3ccc(F)cc3s2)c1C` the value was 1.12% (active); for `COC(=O)[C@]12CC[C@@H](C)[C@H](C)[C@@H]1C1=CC[C@@H]3[C@@]4(C)C(C=O)=C[C@@](C)(COC(=O)c5ccco5)[C@@H]4[C@H](O)C[C@@]3(C)[C@]1(C)CC2`, -21.9% (active); for `Cc1ccc(Cc2cnc(NC(=O)c3ccc4noc(-c5ccccc5)c4c3)s2)cc1`, 97.7%.
